High-throughput results: PubChem, Broad Institute
C2C12 statin: suppressors of statin myotoxicity in C2C12 myotubes, primary screen, cell-based, single point, plate reader | C2C12 myotubes + simvastatin, ATP luminescence, 48 h; scaled: DMSO 0, geranylgeraniol control 100 | rescue of ATP level, % at 7.49 µM | hit rate 0.78% among 330,000 | AID 602340, 2012;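 active means mean ATP rescue above about 67%, or every replicate alone reaching that limit, limit read from the data, passing the limit was not always enough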;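 further: myotubes were challenged with 10 µM simvastatin during compound exposure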
F508del corr: F508del CFTR correction, initial screen, CFBE line, single point; CFBE cells, YFP halide quenching; stimulated with forskolin plus potentiator P3; % fluorescence drop versus neutral controls; activity (quench increase), % at 7.58 µM; hit rate 0.36% among 350,000; AID 720511, 2013;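 active means mean added fluorescence quench of at least 8% versus neutral control, with both replicates also reaching 8%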;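 further: cells transiently co-express mutant CFTR-F508del with the halide-sensitive YFP; corrector assay measuring rescue of mutant channel to the surface after 24 h compound exposure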
ARNT TACC3 PPI: disruptors of ARNT/TACC3 protein interaction, primary screen, biochemical, AlphaScreen, single concentration; inhibition, % at 9.99 µM; Transforming acidic coiled-coil-containing protein 3 (Homo sapiens), Q9Y6A5; hit rate 0.66% among 390,000; AID 623870, 2012; AlphaScreen His-ARNT PAS-B/GST-TACC3 binding, luminescence; TACC3 fragment carries E629A point mutation;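 active means mean inhibition of replicates at least 50% and at least half of replicates each reaching 50%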;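 further: 0% = complete ARNT plus TACC3 wells and 100% = ARNT alone without TACC3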
PglD inh: C. jejuni PglD acetyltransferase inhibitors, primary screen, biochemical, DTNB colorimetric, single point; UDP-N-acetylbacillosamine N-acetyltransferase PglD (Campylobacter jejuni); purified PglD enzyme, DTNB colorimetric CoA detection; inhibition, % at 12.5 µM; hit rate 0.098% among 360,000; AID 602405, 2012; in the data active means inhibition above about 16%, passing the limit was not always enough
ARNT Alpha ctr-1: AlphaScreen signal interference compounds, dose response, artefact control for ARNT-TACC3 interaction inhibitor project, biochemical, luminescence, cherry-pick. His-ARNT PASB-GST AlphaScreen artifact counter-screen. AC50, µM (series often up to 68 µM), inactives show at the top dose activity change, negative = signal decrease. shares compounds with ARNT TACC3 PPI. AID 651705, 2012. hit rate 50% among 1,200;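 active means every separate test run was called active for a drop in luminescence, with AC50 within twice the top valid dose, actives reach about 71 µM in these data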
ARNT Alpha ctr-2: AlphaScreen signal interference by compounds, dose response, artefact control for ARNT/TACC3 disruptor project, biochemical, dual-tagged ARNT, dry powder | shares compounds with ARNT TACC3 PPI | Dual-tagged His-ARNT PASB-GST AlphaScreen artifact counter-screen | AC50, µM | hit rate 70% among 45;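 active means luminescence drop, with half-maximal potency fitted within twice the sample's top valid dose, cut at about 70 µM in these data; inactive means the rest, including signal moving the wrong way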
* marks the source's active call; other numbers are inactive results; [ ] = remark or other dose. Hits are enriched below; roughly 1.4% of the tested compounds scored in any of these assays.

What do the screens show for `CC(C)NC(=O)N(C)C[C@H]1OCCCC[C@H](C)Oc2ccc(NC(=O)Nc3ccccc3)cc2C(=O)N([C@H](C)CO)C[C@@H]1C`?
F508del corr: 3.3; ARNT TACC3 PPI: 108.0*; PglD inh: 5.0; ARNT Alpha ctr-1: -6.8%[42 µM]

How did Oc1cc(Nc2ccncc2)cc2cccnc12 do in these assays?
C2C12 statin: 31.7; F508del corr: -1.6; ARNT TACC3 PPI: 73.0*; PglD inh: -3.7; ARNT Alpha ctr-1: 7.88µM*

How did C[C@@H]1CCCCO[C@@H](CN(C)Cc2ccc(C(F)(F)F)cc2)[C@@H](C)CN([C@H](C)CO)C(=O)c2cc(NC(=O)CCCCCC(=O)Nc3ccccc3N)ccc2O1 do in these assays?
F508del corr: -1.3

Results for COc1ccc(NC(=O)Nc2ccc3c(c2)C(=O)N([C@H](C)CO)C[C@@H](C)[C@@H](CN(C)C(=O)CCC(F)(F)F)OCCCC[C@H](C)O3)cc1 ?
F508del corr: 2.4; ARNT TACC3 PPI: active; PglD inh: 0.3; ARNT Alpha ctr-1: -17.0%[42 µM]

Results for OCCN(Cc1cccnc1)Cc1ccccn1 ?
C2C12 statin: -0.3; F508del corr: 0.1; ARNT TACC3 PPI: 69.5*; PglD inh: -1.0; ARNT Alpha ctr-1: 15.4µM*

How did O=C(Nc1nc(-c2ccccn2)cs1)c1ccc(-c2ccccc2F)o1 do in these assays?
C2C12 statin: -124.1; F508del corr: 2.2; ARNT TACC3 PPI: 43.5; PglD inh: 1.7

How did Cc1noc(C)c1NC(=O)Nc1ccc2c(c1)C(=O)N([C@@H](C)CO)C[C@H](C)[C@@H](CN(C)Cc1ccc(C(F)(F)F)cc1)OCCCC[C@H](C)O2 do in these assays?
F508del corr: 1.2; ARNT TACC3 PPI: -5.6; PglD inh: 3.9

What do the screens show for `O=S1(=O)N=C(N/N=C/c2ccccn2)c2ccccc21`?
ARNT TACC3 PPI: 59.2*; ARNT Alpha ctr-1: 23.6µM*

Results for NC(=S)NN=Cc1nccc2c(C(F)(F)C(F)(F)C(F)(F)F)cccc12 ?
C2C12 statin: -13.9; F508del corr: 1.2; PglD inh: 2.7

Results for CNC[C@@H]1OCCCC[C@@H](C)Oc2ccc(NS(=O)(=O)c3cccs3)cc2C(=O)N([C@@H](C)CO)C[C@H]1C ?
F508del corr: 0.7; ARNT TACC3 PPI: -1.0; PglD inh: 6.5

How did C[C@@H]1CN([C@H](C)CO)C(=O)c2cc(NS(C)(=O)=O)ccc2O[C@@H]1CN(C)S(=O)(=O)c1ccc(F)cc1 do in these assays?
C2C12 statin: -18.7; F508del corr: 1.6; ARNT TACC3 PPI: active; PglD inh: -3.9; ARNT Alpha ctr-1: -12.4%[38 µM]

What do the screens show for `CSc1ccc(-c2nnc(NC(=O)c3ccc(S(=O)(=O)N4CCC(C)CC4)cc3)o2)cc1`?
ARNT Alpha ctr-2: 59.1*

What do the screens show for `O=C(C1CCCCC1)N1C[C@@H]2[C@H](c3ccccc31)[C@H](CO)N2C(=O)c1ccccc1F`?
C2C12 statin: 1.2; F508del corr: 0.8; ARNT TACC3 PPI: 9.7; PglD inh: 3.6

How did O=C(N[C@H]1CC[C@@H](CCn2cc(-c3ccccn3)nn2)O[C@@H]1CO)c1ccncc1 do in these assays?
C2C12 statin: -4.1; F508del corr: -0.1; ARNT TACC3 PPI: 66.3*; PglD inh: 1.0; ARNT Alpha ctr-1: 31.2µM*

What do the screens show for `Cc1[nH]n(-c2ccccc2)c(=O)c1/C=N/N(c1ccccc1)c1ccccc1`?
F508del corr: 0.6; ARNT TACC3 PPI: 55.0*; ARNT Alpha ctr-1: 22.9µM*

What do the screens show for `O=C(N/N=C/c1cc(Br)ccc1OC(=O)c1ccc(Br)cc1)c1ccncc1`?
F508del corr: -0.6; ARNT TACC3 PPI: 61.1*; PglD inh: 2.4; ARNT Alpha ctr-1: 56.4µM*

Results for O=C(Nc1nc(-c2ccco2)cs1)c1ccccc1 ?
C2C12 statin: -10.8; ARNT TACC3 PPI: 9.1; PglD inh: -3.2

Results for Cc1ccc(S(=O)(=O)CCc2nnc(NC(=O)c3ccccc3)s2)cc1 ?
ARNT Alpha ctr-2: inactive

How did C[C@H]1CN([C@@H](C)CO)C(=O)Cc2cc(NC(=O)CCN3CCOCC3)ccc2O[C@H]1CN(C)S(=O)(=O)c1cn(C)cn1 do in these assays?
C2C12 statin: 10.7; F508del corr: 0.4; ARNT TACC3 PPI: -11.8; PglD inh: -5.9

How did CO[C@@H]1CN(C)C(=O)c2cc(NC(C)=O)ccc2OC[C@H](C)N(CCc2ccccc2)C[C@@H]1C do in these assays?
C2C12 statin: -8.7; F508del corr: 4.4; ARNT TACC3 PPI: -1.9; PglD inh: -0.6

What do the screens show for `O=C(Nc1nc(-c2ccc(Br)cc2)cs1)c1cccnc1`?
F508del corr: 1.8; ARNT TACC3 PPI: 4.1

Results for CNC[C@@H]1Oc2ncc(C#CC3CCCCC3)cc2C(=O)N([C@@H](C)CO)C[C@@H]1C ?
C2C12 statin: 5.4; F508del corr: -2.6

What do the screens show for `NC1=NN=C(N2N=C(c3ccccc3)CC2(O)C(F)(F)F)n2ncnc2C1` (configuration not stated)?
F508del corr: 1.5; ARNT TACC3 PPI: 54.4*; ARNT Alpha ctr-1: -1.0%

How did C[C@H]1CN([C@@H](C)CO)C(=O)Cc2cc(NC(=O)CCN3CCOCC3)ccc2O[C@@H]1CN(C)Cc1ccc(Cl)c(Cl)c1 do in these assays?
C2C12 statin: 7.3; F508del corr: -2.4; ARNT TACC3 PPI: -7.2; PglD inh: -4.4

What do the screens show for `COc1ccc(NC(=O)c2ccc(NC(=O)c3cccs3)cc2)cc1`?
F508del corr: -2.4; ARNT TACC3 PPI: 1.0; PglD inh: -2.4

How did COCC(=O)Nc1ccc2c(c1)C(=O)N(C)[C@@H]1CC[C@@H](CC(=O)NCCc3ccncc3)O[C@@H]1CO2 do in these assays?
C2C12 statin: 0.8; F508del corr: -1.1; ARNT TACC3 PPI: -7.2; PglD inh: 0.2

What do the screens show for `CC(C)c1cccc(O)c(=O)c1`?
C2C12 statin: 5.0; F508del corr: 2.6; ARNT TACC3 PPI: -25.2; PglD inh: 4.0

What do the screens show for `CCCN1[C@H](C(=O)NCC2CC2)[C@@H](CO)[C@@H]2Cn3c(ccc(-c4ccccc4)c3=O)[C@@H]21`?
C2C12 statin: 36.3; F508del corr: 0.2; ARNT TACC3 PPI: -2.1; PglD inh: -1.7

How did COc1ccc(-c2nc(CN3CCC(C(=O)NC4CCCc5ccccc54)CC3)c(C)o2)cc1OC (configuration not stated) do in these assays?
C2C12 statin: 0.5; F508del corr: 2.6; ARNT TACC3 PPI: 56.3*; ARNT Alpha ctr-1: -10.4%

How did CC1CCN(S(=O)(=O)c2ccc(C(=O)Nc3nnc(-c4ccco4)o3)cc2)CC1 do in these assays?
C2C12 statin: -11.4; F508del corr: 3.7; ARNT TACC3 PPI: 30.6; PglD inh: 1.9; ARNT Alpha ctr-2: >136
